PubChem BioAssay (EPA / NIEHS)
Activity calls are given as the source filed them. Rule for the calls: active = hit-call score of the fitted dose curve at least 0.9, where 1 is the maximum; inactive = score below 0.9.

Key:
[1] = BSK_3C_SRB: Viability Assessment in the BioMAP Diversity Plus: 3C Assay (AID 2283023); settings: primary human endothelial cells (HUVEC);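 note: fitted both ways against DMSO so a hit may be signal rise or drop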
In short: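 Primary human umbilical vein endothelial cells in the 3C system were read 24 h after compound dosing. Total protein was stained with 0.1% sulforhodamine B after 10% TCA fixation and read at 560 nm, with bidirectional fitting against DMSO as baseline.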

[2] = read-out: Matrix Metallopeptidase 1 (MMP1), MMP1 (gene 4312); assay: BSK_BE3C_MMP1: BioMAP Diversity Plus: BE3C Assay for Matrix Metallopeptidase 1 (MMP1) Biomarker Activity (AID 2283024); settings: primary human bronchial epithelial cells; actives raise or lower the signal
In short: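 ELISA measurement of MMP-1 after 24 h compound exposure of primary human bronchial epithelial cells. Changes in either direction fitted relative to DMSO; parallel SRB staining checked overt cytotoxicity.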

[3] = BSK_3C_Vis: BioMAP Diversity Plus: 3C Assay for Morphology Visualization (AID 2283025); settings: primary human endothelial cells (HUVEC);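 note: fitted both ways so gain or loss versus DMSO counts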;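 for AC50: light microscopy image of cell morphology used as background control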
In short: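 Light-microscopy visualization of HUVEC cultures at 24 h post-treatment, with DMSO as baseline for bidirectional fitting.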

[4] = read-out: Pselectin, SELP (gene 6403); assay: BSK_4H_Pselectin: BioMAP Diversity Plus: 4H Assay for Pselectin Biomarker Activity (AID 2283026); settings: primary human endothelial cells (HUVEC); actives raise or lower the signal
In short: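 ELISA of surface P-selectin on HUVEC, 24 h after dosing, with parallel SRB staining (0.1% after 10% TCA fixation, 560 nm) for overt cytotoxicity. Activity fitted in both directions relative to DMSO.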

[5] = BSK_4H_SRB: Viability Assessment in the BioMAP Diversity Plus: 4H Assay (AID 2283027); settings: primary human endothelial cells (HUVEC);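 note: cells exposed to compound for 24 h before staining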;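 for AC50: curves fitted both ways versus DMSO so AC50 may be loss or gain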
In short: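 Cytotoxicity readout: sulforhodamine B (0.1%) staining of total protein after 10% TCA fixation, measured at 560 nm in human umbilical vein endothelium at 24 h. DMSO set the baseline; fitting was bidirectional.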

[6] = BSK_BE3C_SRB: Viability Assessment in the BioMAP Diversity Plus: BE3C Assay (AID 2283028); settings: primary human bronchial epithelial cells;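 for AC50: fitted both ways so AC50 may mark signal gain or loss versus DMSO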
In short: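 Human primary bronchial epithelial cells were exposed to test chemicals for 24 h. Total protein in parallel cultures was then measured by staining with 0.1% sulforhodamine B after 10% TCA fixation, with absorbance read at 560 nm. Activity was fitted bidirectionally against DMSO.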

[7] = read-out: Thrombomodulin, THBD (gene 7056); assay: BSK_3C_Thrombomodulin: BioMAP Diversity Plus: 3C Assay for Thrombomodulin Biomarker Activity (AID 2283029); settings: primary human endothelial cells (HUVEC); actives raise or lower the signal
In short: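 ELISA measurement of thrombomodulin on HUVEC surface 24 h after chemical dosing; activity fitted in both directions relative to DMSO vehicle.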

[8] = read-out: Urokinase-type plasminogen activator receptor (uPAR), PLAUR (gene 5329); assay: BSK_4H_uPAR: BioMAP Diversity Plus: 4H Assay for Urokinase-type plasminogen activator receptor (uPAR) Biomarker Activity (AID 2283030); settings: primary human endothelial cells (HUVEC); actives raise or lower the signal
In short: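 Primary human umbilical vein endothelial cells were exposed to chemical for 24 h before cell-surface uPAR was quantified by ELISA. Activity was fitted bidirectionally against the DMSO negative control baseline.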

[9] = read-out: Human Leukocyte Antigen - DR isotype (HLADR), HLA-DRA (gene 3122); assay: BSK_BE3C_HLADR: BioMAP Diversity Plus: BE3C Assay for Human Leukocyte Antigen - DR isotype (HLADR) Biomarker Activity (AID 2283032); settings: primary human bronchial epithelial cells; actives raise or lower the signal
In short: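 Cell-surface HLA-DR ELISA readout at 24 h after dosing in the BE3C primary human lung bronchial epithelial system; gain or loss of signal against DMSO, with parallel sulforhodamine B staining of total protein for overt cytotoxicity.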

[10] = read-out: Vascular cell adhesion molecule 1 (VCAM1), VCAM1 (gene 7412); assay: BSK_4H_VCAM1: BioMAP Diversity Plus: 4H Assay for Vascular cell adhesion molecule 1 (VCAM1) Biomarker Activity (AID 2283033); settings: primary human endothelial cells (HUVEC); actives raise or lower the signal
In short: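 VCAM-1 ELISA read 24 h after chemical dosing of HUVEC in the BioMAP 4H system, with gain or loss of signal fitted relative to DMSO. Parallel SRB staining (560 nm) checked overt cytotoxicity.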

[11] = read-out: Interferon-gamma inducible Protein 10 (IP10), CXCL10 (gene 3627); assay: BSK_BE3C_IP10: BioMAP Diversity Plus: BE3C Assay for Interferon-gamma inducible Protein 10 (IP10) Biomarker Activity (AID 2283034); settings: primary human bronchial epithelial cells; actives raise or lower the signal
In short: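 IP-10 quantified by ELISA in human primary bronchial epithelial cell cultures at 24 hours post-dosing. Gain or loss of signal fitted relative to DMSO; parallel SRB staining assessed overt cytotoxicity.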

[12] = read-out: Monokine induced gamma interferon (MIG), CXCL9 (gene 4283); assay: BSK_BE3C_MIG: BioMAP Diversity Plus: BE3C Assay for Monokine induced gamma interferon (MIG) Biomarker Activity (AID 2283035); settings: primary human bronchial epithelial cells; actives raise or lower the signal
In short: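 hu bronchial epithelial 1° cells, 24 h cpd; MIG by ELISA; bidirectional fit, DMSO = baseline.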

[13] = read-out: Transforming growth factor beta 1 (TGFb1), TGFB1 (gene 7040); assay: BSK_BE3C_TGFb1: BioMAP Diversity Plus: BE3C Assay for Transforming growth factor beta 1 (TGFb1) Biomarker Activity (AID 2283036); settings: primary human bronchial epithelial cells; actives raise or lower the signal
In short: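 ELISA readout of TGF-b1 from human lung bronchial epithelial primary cells, taken 24 h post-treatment. Gain or loss of signal fitted relative to DMSO baseline, with parallel SRB staining for overt cytotoxicity.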

[14] = read-out: Plasminogen activator inhibitor-1 (PAI1), SERPINE1 (gene 5054); assay: BSK_BE3C_PAI1: BioMAP Diversity Plus: BE3C Assay for Plasminogen activator inhibitor-1 (PAI1) Biomarker Activity (AID 2283037); settings: primary human bronchial epithelial cells; actives raise or lower the signal
In short: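 PAI-1 was measured by ELISA in human primary bronchial epithelial cultures 24 h after chemical dosing, with cytotoxicity checked by SRB total-protein staining in parallel cultures. Activity was fitted in both directions relative to DMSO.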

[15] = read-out: Urokinase-type plasminogen activator receptor (uPAR), PLAUR (gene 5329); assay: BSK_BE3C_uPAR: BioMAP Diversity Plus: BE3C Assay for Urokinase-type plasminogen activator receptor (uPAR) Biomarker Activity (AID 2283039); settings: primary human bronchial epithelial cells; actives raise or lower the signal
In short: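 uPAR levels were measured by ELISA after 24 h compound treatment of primary human bronchial epithelial cells, fitted in both directions relative to DMSO. Parallel SRB staining served as the cytotoxicity read-out.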

[16] = read-out: Interleukin-6 (IL6), IL6 (gene 3569); assay: BSK_CASM3C_IL6: BioMAP Diversity Plus: CASM3C Assay for Interleukin-6 (IL6) Biomarker Activity for (AID 2283040); settings: primary human coronary artery smooth muscle cells; actives raise or lower the signal
[17] = read-out: Tissue plasminogen activator (tPA), PLAT (gene 5327); assay: BSK_BE3C_tPA: BioMAP Diversity Plus: BE3C Assay for Tissue plasminogen activator (tPA) Biomarker Activity (AID 2283041); settings: primary human bronchial epithelial cells; actives raise or lower the signal
In short: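 tPA measured by ELISA 24 h after dosing human primary bronchial epithelial cells (BE3C system). Changes in either direction were fitted against DMSO. Parallel cultures were stained with SRB to flag overt cytotoxicity.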

[18] = read-out: Interleukin-8 (IL8), CXCL8 (gene 3576); assay: BSK_CASM3C_IL8: BioMAP Diversity Plus: CASM3C Assay for Interleukin-8 (IL8) Biomarker Activity (AID 2283042); settings: primary human coronary artery smooth muscle cells; actives raise or lower the signal;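 note: IL-8 protein level quantified by ELISA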
[19] = read-out: urokinase plasminogen activator (uPA), PLAU (gene 5328); assay: BSK_BE3C_uPA: BioMAP Diversity Plus: BE3C Assay for urokinase plasminogen activator (uPA) Biomarker Activity (AID 2283038); settings: primary human bronchial epithelial cells; actives raise or lower the signal
In short: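 Human primary bronchial epithelial cells were exposed to chemical for 24 h, then uPA levels were measured by ELISA. Responses were fitted bidirectionally against DMSO as negative control and baseline. Parallel SRB staining of total protein gauged overt cytotoxicity.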

[20] = read-out: Vascular endothelial growth factor receptor 2 (Homo sapiens) (UniProt P35968); assay: BSK_4H_VEGFRII: BioMAP Diversity Plus: 4H Assay for Vascular endothelial growth factor receptor 2 (VEGFR2) Biomarker Activity (AID 2283031); settings: primary human endothelial cells (HUVEC); actives raise or lower the signal
In short: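 Primary human umbilical vein endothelial cells in the BioMAP 4H system were dosed with test chemical, and 24 h later VEGFRII was measured by ELISA. Activity was fitted bidirectionally against DMSO as negative control and baseline.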

Measured: AC50

CCN(CC)CCOc1ccc(C(=C(Cl)c2ccccc2)c2ccccc2)cc1
active: [1] 11.7 µM | [2] 28 µM | [3] 6.1 µM | [4] 8.24 µM | [5] 13.1 µM | [6] 27.8 µM | [7] 5.39 µM | [8] 13 µM | [9] 15.2 µM | [10] 11.6 µM | [11] 15.3 µM | [12] 25.7 µM | [13] 16.1 µM | [14] 26.1 µM | [15] 26.3 µM | [16] 31.6 µM | [17] 11.1 µM | [18] 32 µM

CCCCCCCC(=O)OC
not listed: [20]
inactive: all other assays above

CCCCC(CC)CO (centres undefined)
not listed: [19] | [20]
inactive: all other assays above

CN(C)CCCN(C)CCCN(C)C
not listed: [20]
inactive: all other assays above

O=C(Oc1ccccc1)c1cccc(C(=O)Oc2ccccc2)c1
not listed: [20]
inactive: all other assays above

NC1CCCCC1
not listed: [19] | [20]
inactive: all other assays above

C=CCc1ccc(OC)c(OC)c1
not listed: [19] | [20]
inactive: all other assays above

O=C1NC(=O)C(c2ccccc2)(c2ccccc2)N1
not listed: [2] | [19]
inactive: all other assays above

CC1=C(C)S(=O)(=O)CCS1(=O)=O
active: [3] 39 µM
not listed: [20]
inactive: all other assays above

CC(=O)OC1CC(C)OC(C)O1 (centres undefined)
not listed: [2]
inactive: all other assays above

CN(C)C(=O)NC1(c2ccccc2)CCN(CC[C@@]2(c3ccc(F)c(F)c3)CN(C(=O)c3ccccc3)CCO2)CC1
not listed: [2]
inactive: all other assays above

CCCCCCC(C=O)=Cc1ccccc1
active: [1] 31 µM | [3] 37.5 µM | [4] 31.1 µM | [5] 31.8 µM | [10] 33.5 µM
not listed: [2]
inactive: all other assays above

S=c1[nH]c2ccccc2s1
not listed: [2]
inactive: all other assays above

Cc1ccc(-c2cc(C(F)(F)F)nn2-c2ccc(S(N)(=O)=O)cc2)cc1
active: [1] 23.1 µM | [3] 37.5 µM | [4] 25.8 µM | [5] 28 µM | [6] 35.7 µM | [7] 28.4 µM | [8] 20 µM | [9] 33.4 µM | [10] 32.7 µM | [11] 30.6 µM | [12] 39.1 µM | [13] 20 µM | [14] 36.6 µM | [19] 35.9 µM | [15] 31.6 µM | [16] 32.9 µM | [17] 18.6 µM | [18] 32.7 µM
inactive: [20]

CN(C)C(=O)NC1(c2ccccc2)CCN(CCC[C@]2(c3ccc(Cl)c(Cl)c3)CCCN(C(=O)c3ccccc3)C2)CC1
active: [1] 6.65 µM | [3] 9.81 µM
not listed: [19] | [20]
inactive: all other assays above
